Consider 37 compounds from PubChem BioAssay (NCI).

Several values for one entry are separate records, joined by “and”; a condition that tells them apart may be missing. Equal entries are not always repeated. Compounds without any hit were thinned out: in the full panel of roughly 83,000, 20% have a hit.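 A percent growth of 40 corresponds to 60% growth inhibition; 0 means no net growth; -100 means all cells died. Active threshold: below 10.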 Unmarked numbers belong to inactive results. Activity calls are given as the source filed them.

The assay deals with MDA-MB-468 breast. Put plainly: NCI-60 one-dose screen, 48 h (100 = growth as untreated, 0 = no growth, -100 = all killed). To be noted: 10 µM unless noted.
`O=C1Nc2cc(-c3cccc(O)c3)ccc2/C1=C/c1ccc[nH]1`: the growth is 7.4% (active). Under `O=C(CN1CCN(c2cc3c(cc2F)c(=O)c(C(=O)O)cn3C2CC2)CC1)N/N=C/c1ccco1` stands 104%; under `CCCCN1CCN(c2ccc3nc(-c4ccc5nc(-c6ccc(OCC)c(OCC)c6)[nH]c5c4)[nH]c3c2)CC1`, -77.8% (active). Then `O=C(Nc1ccc(Cl)cc1)c1cc(-c2ccc(Cl)cc2)c2sc(=O)[nH]c2n1`, with -3.42% (active). Under `COc1ccc(/C=C(\C#N)c2cc3ccccc3n2S(C)(=O)=O)cc1` stands 69.3%; under `O=C(NC1C(O)OC(CO)C(O)C1O)NS(=O)(=O)c1ccc(Cl)cc1` (configuration not stated), 108%; under `O=C1c2cccc3cccc(c23)C(=O)N1N1C(=O)c2cccc3c(N4CCOCC4)ccc(c23)C1=O`, 99.9%. Take `Cc1ccc(Nc2nc(N)nc(N)c2N=O)cc1Cl`: the growth was 40%. Then `Nc1nc(Nc2ccccc2SSc2ccccc2Nc2nc(N)nc(-c3cccc(Cl)c3)n2)nc(-c2cccc(Cl)c2)n1`, with 95.3%; and `Clc1cc2c(c(CSc3nc4ccccc4n4cccc34)c1)OCOC2`, with -1.64% (active).

`Cc1ccc(C(=O)CSc2nc3ccccc3c(=O)n2C)cc1`: the growth was 82.6%.

Take `Cc1ccc(N2CCN(C(=S)c3cccs3)CC2)cc1`: the growth was 88.7%. In the case of `O=c1oc2cc(OS(=O)(=O)c3ccccc3)ccc2c2c1CCCCC2`, the growth was 44.3%. Turning to `O=C1[C@H]2Cc3c([nH]c4ccccc34)[C@@H](c3c(Cl)cccc3Cl)N2C(=O)CN1C1CCN(Cc2ccccc2)CC1`, the growth is 97.7%. Then `CCOC(=O)C(=O)/C(=C\c1ccc(Cl)cc1)C(=O)N1C(=S)NC(=O)C1CC(C)C` (configuration not stated), with 90%. Then `S=C(Cc1ccc(-c2ccccc2)cc1)N1CCOCC1`, with 90.8%; and `COc1ccc(NS(=O)(=O)N2CCCCC2)cc1`, with 105%; and `C[C@@H](C[C@H](CCOCc1cccnc1)c1ccccc1)c1cc2ccccc2o1`, with 99.5%. Then `N#Cc1c(Nc2ccccc2)nn2cc(-c3nc4ccccc4s3)c(N)nc12`, with 73.8%; and `O=C(c1ccccc1)C1C(=O)N2C(=S)N(c3ccccc3)C(=O)C2C1c1ccc(Cl)cc1` (configuration not stated), with 0.678% (active).

`CC1(C)CC(=O)C2=C(C1)OC1=C(C(=O)CC(C)(C)C1)C2c1ccc(OCc2cn(-c3ccc(F)cc3F)nn2)cc1`: the growth is 103%. Consider `O=C1CCC(c2c(O)cc(O)c3c(=O)c(O)c(-c4ccc(O)c(O)c4)oc23)N1` (configuration not stated), for which the growth was 108%. Then `CS(=O)(=O)c1nccc(-c2c(-c3cccc(OCCN4CCOCC4)c3)nc3sccn23)n1`, with 37.6%. Under `O=c1[nH]nnc2cc(Cl)ccc12` stands 104%; under `CC(=O)c1cc2c(N)c(C(=O)Nc3cccc4ccccc34)sc2nc1C`, 4% (active); under `COC(=O)CCC1=C(CC(=O)OC)C(C)=N/C1=C\c1[nH]c(-c2ccc[nH]2)cc1OC`, 61.9%. Then `COc1ccc(/C=C2\SC(=Nc3cc(C)on3)NC2=O)cc1`, with 95.6%.

Take `COc1cc(-c2nc(N3CCN(C)CC3)c3ccccc3n2)cc(OC)c1OC`: the growth was 38.4%. Then `O=C(O)CN(CCN(CC(=O)O)CC(=O)O)CCN(CC(=O)O)CC(=O)O`, with 22% and 94.6% and 89.3%; and `O=c1c2cc(F)ccc2sc2c(NCCCNCCO)nc3ccccc3c12`, with -72.8% (active); and `CC1(C)CN(CCNc2nccc(-c3c(-c4cccc(O)c4)nc4sccn34)n2)S(=O)(=O)N1`, with 81%. Then `Cc1[nH]n(C(=O)c2ccncc2)c(=O)c1N=Nc1ccc(O)c(C(=O)O)c1`, with 105%; and `COc1ccc(-c2c(-c3cc(OC)c4c(c3)OCO4)noc2N)cc1`, with -2.08% (active); and `COc1ccc(-c2nn(-c3cccc(NC(=O)c4ccc(N5CCOCC5)c(C(F)(F)F)c4)c3)cc2-c2ccncc2)cc1Cl`, with 80.6%. On to `CN(C)c1ccc(/C=C2\C=C(c3nc4ccccc4s3)OC2=O)cc1`, for which the growth was 79.8%.

For the compound `CCOC(=O)C(CCC#N)(CCC#N)C(=O)OCC`, the growth is 99.9%.

Turning to `C=C(C)[C@@H]1CC[C@]2(C(N)=O)CC[C@]3(C)[C@H](CC[C@@H]4[C@@]5(C)C/C(=C/c6ccco6)C(=O)C(C)(C)[C@@H]5CC[C@]43C)[C@@H]12`, the growth is 87.6%.
